Source: PubChem BioAssay AID588475 (Sanford-Burnham Center for Chemical Genomics, 2011)
Screen size: about 350,000 compounds; about 2,100 (0.6%) were called active. The list comes from a sample in which actives are over-represented; it also holds similar structures and randomly drawn compounds. Values without a mark were called inactive.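 The calls were made as follows: active = inhibition of the ligand-induced calcium signal above about 50% at the single tested concentration (limit read from the data); inactive = the rest.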

Assay: blockers of CRF-evoked CRF-R2/CRF-BP calcium response – cell-based, HEK293, calcium dye fluorescence, uHTS, primary screen (AID 588475)
Details: CRF-induced calcium fluorescence, at 11.8 µM, active compounds read high

| SMILES | inhibition |
| --- | --- |
| NC(=O)C1(N2CCCCC2)CCN(C2CC(=O)N(Cc3ccc(N4CCCC4=O)cc3)C2=O)CC1 (stereo not drawn) | -8.44% |
| Cc1ccsc1/C=N/NC(=O)Cc1cc(=O)[nH][nH]1 | 14.1% |
| O=C(NCCS(=O)(=O)c1ccc(Br)cc1)c1ccccc1Cl | 71.2% (active) |
| Cc1c(Br)ccc(NC(=O)COc2ccccc2C(N)=O)c1C | -2.05% |
| COc1ccc(C(=O)NC(=S)Nc2ccc(Cl)cn2)cc1OC | -25.3% |
| COc1ccccc1N(C)C(=O)c1cc(S(=O)(=O)N2CCc3ccccc32)cn1C | -4.87% |
| COc1ccc(-c2ccc(CCC(=O)O)n2NC(=O)c2ccc(C(C)(C)C)cc2)cc1 | 7.59% |
| Cc1cccc(N2Cc3ccccc3C2=NC(=O)c2ccc(Cl)nc2)c1 | -4.54% |
| CCOc1ccc(NC(=S)NC(=O)/C=C/c2ccc(OC)cc2)c([N+](=O)[O-])c1 | -8% |
| Cc1ccc(S(=O)(=O)N(CC(O)CN2CCCCC2)c2cccc([N+](=O)[O-])c2)cc1 (stereo not drawn) | -12.3% |
| O=C(COC(=O)c1ccc(O)cc1O)NC(=O)c1ccccc1 | -7.02% |
| COc1ccccc1-n1c(C)nc2cc(C(=O)NCc3ccc4c(c3)OCO4)ccc21 | 20.9% |
| COCC(=O)N1CCc2ccc(NC(=O)c3ccccc3Cl)cc2C1 | 6.03% |
| C[C@@H]1CN([C@H](C)CO)C(=O)CCCn2nncc2CO[C@@H]1CN(C)C(=O)OCc1ccccc1 | -0.52% |
| COc1cc(OC)cc(C(=O)Nc2ncc3c(n2)CC(C)(C)CC3=O)c1 | 20% |
| Cc1nn2c3ccccc3nc2n(C)c1=O | 83.2% (active) |
| COc1cccc(NC(=S)NC(=O)c2c(Cl)c(C)nn2C)c1 | -4.16% |
| CCc1ccc(N2CC(C(=O)N3CCCCCC3)CC2=O)cc1 (stereo not drawn) | -21.4% |
| O=C(N[C@@H]1C/C=C\C[C@@H](CC(=O)N(CCO)Cc2ccccc2)C(=O)N[C@H](Cc2ccccc2)COC1=O)OCC1c2ccccc2-c2ccccc21 | 1.02% |
| Nc1ncnc2c1ncn2[C@@H]1O[C@H](CNS(=O)(=O)c2ccc(-c3ccno3)s2)[C@@H](O)[C@H]1O | 3.06% |
| CCc1nnc(NC(=O)CSc2nnnn2-c2cccc(C(C)=O)c2)s1 | 54.4% (active) |
| O=C(Nc1cccc(C(=O)O)c1)/C(=C\c1ccccc1)NC(=O)c1ccc(Br)o1 | 12.3% |
| COc1ccc([N+](=O)[O-])cc1N(CC(O)CN(CC(C)C)CC(C)C)S(=O)(=O)c1ccc(C)cc1 (stereo not drawn) | -23.4% |
| CCS(=O)(=O)C1=NSC2=NC(=O)/C(=C\c3ccc(OS(=O)(=O)c4ccccc4)cc3)C(=N)N21 | 0.32% |
| CCc1nn(CCCC(=O)NCc2ccc(C)cc2)c(=O)c2cc3occc3n12 | -4.08% |

| SMILES | inhibition |
| --- | --- |
| Cc1ccc(C(=O)Nc2ncccc2C)cc1S(=O)(=O)N1CCOCC1 | -0.48% |
| N#Cc1ccc(-c2ccc(Cl)cc2)nc1Oc1ccc(F)cc1 | -14% |
| COc1ccc(S(=O)(=O)N2CCOCC2)cc1NC(=O)CC1CC2CCC1C2 (stereo not drawn) | 80.4% (active) |
| O=C(c1ccc(-n2cnnn2)cc1)N1CCN(C(c2ccccc2)c2ccccc2)CC1 | 14.7% |
| Cc1cccc(NC(=O)c2nc(S(=O)(=O)Cc3ccccc3)ncc2Cl)c1 | 45.5% |
| COC(=O)c1nc2n(n1)C(c1ccc([N+](=O)[O-])cc1)C(C(=O)Nc1ccc(Cl)cc1)=C(C)N2 (stereo not drawn) | 56.3% (active) |
| COc1cc(OC)cc(-c2c(C#Cc3ccsc3)c3cc(-c4ccc(SC)cc4)ccc3n2C)c1 | 1.84% |
| O=C(Cc1cccs1)N/N=C/c1ccc(OCc2ccccc2)cc1 | -49.7% |
| O=C1/C(=C/c2cccs2)CCc2ccccc21 | -1.09% |
| COc1ccc(Br)cc1/C=N/Nc1ccc(S(=O)(=O)Nc2ccccc2C(=O)O)cc1[N+](=O)[O-] | 14.6% |
| O=C(O)C1=C(C(=O)O)C2CCC1C2 | 17.1% |
| COc1cc(CC(=O)NCc2cccs2)cc(OC)c1OC | 63.8% (active) |
| Cc1ccc(C)c(S(=O)(=O)N2CC(=O)Nc3ccccc32)c1 | -4.23% |
| Cc1[nH]n(-c2cccc(Cl)c2)c(=O)c1-c1ccc(Cl)cc1 | 50.6% (active) |
| COc1ccc(C(=O)NCCNc2ccc([N+](=O)[O-])cn2)cc1 | 3.69% |
| CCOC(=O)N1CCN(S(=O)(=O)c2cc3c(cc2C)NC(=O)CO3)CC1 | -1.54% |
| O=C1CCC(CCC(=O)N2CCCC(C(=O)c3ccc(Cl)cc3)C2)=NN1 (stereo not drawn) | -7.3% |
| COc1ccc(/C=C/C(=O)Nc2c(C)nn(C)c2C)cc1COc1ccc(Br)cc1 | 60.5% (active) |
| CS(=O)(=O)N(Cc1nc2sc3c(c2c(=O)[nH]1)CCCC3)C1CCCCC1 | -0.95% |
| COc1cc(/C=C(/NC(=O)c2ccc(Cl)cc2Cl)C(=O)O)cc(OC)c1OC | -5.5% |
| CC1CN/C(=C\C(=O)c2ccc(Br)cc2)C(=O)N1 (stereo not drawn) | 12.3% |
| Cc1nc(N)c(Br)c(C)c1Br | -2.67% |
| Cc1cc(C)c2nc3nc(C)cc(C)c3c(N)c2c1 | 90.7% (active) |
| COc1cc(-c2nnc(NC(=O)C3=COCCO3)o2)cc(OC)c1OC | -9.37% |
| Cc1nn(-c2ccccc2)c(Cl)c1/C=C/C(=O)c1ccc(O)cc1 | 57.7% (active) |

| SMILES | inhibition |
| --- | --- |
| CCOc1ccc(NC(=O)COc2ccc(C(=O)N3CCC(C(N)=O)CC3)cc2OC)cc1 | -31.7% |
| FC(F)(F)Oc1ccc(NC(=S)NCc2ccccc2)cc1 | 44.6% |
| COc1ccc(CCNC(=O)COC(=O)c2ncc(Cl)c(Cl)c2Cl)cc1OC | -0.24% |
| CCCN1C2=C(C(=O)CCC2)C(c2ccc(O)c(Br)c2)C2=C1CCCC2=O | -18.3% |
| [O-][N+]12CCCCC1CCCC2CO (stereo not drawn) | 8.6% |
| Cc1ccc2nc(N3C(=O)C(O)=C(C(=O)c4ccco4)C3c3cccc(O)c3)sc2c1 (stereo not drawn) | 51.9% (active) |
| Cc1cc(C)c(C#N)c(SCS(=O)c2ccc(C(C)(C)C)cc2)n1 (stereo not drawn) | 1.43% |
| CC(=O)c1cccc(-n2nnnc2SCC(=O)NNC(=O)C2CCCCC2)c1 | 12.7% |
| COc1ccc(CCn2c(NN=C3CCCC3)nc3c2c(=O)[nH]c(=O)n3C)cc1 | -0.67% |
| COC(=O)C(NC(=O)c1ccc(OC)cc1)(Nc1ncc(S(=O)(=O)c2ccc([N+](=O)[O-])cc2)s1)C(F)(F)F (stereo not drawn) | 72.6% (active) |
| CCCCN(CC)CCNC(=O)CCNC(=O)Cn1ccc2ccccc2c1=O | -0.99% |
| CCOC(=O)C1=NNC2(c3ccc(Cl)cc3)C(=O)N(c3cc(C)cc(C)c3)C(=O)C12 (stereo not drawn) | 17.3% |
| Cc1nc2c(-c3ccccc3)c(C)[nH]n2c(=O)c1Cl | 42.5% |
| O=C(N/N=C/c1cccc2cccnc12)[C@H]1C[C@@H]1c1ccccc1 | -18.3% |
| CC1CCN(C(=O)/C(=C\c2ccccc2)NC(=O)c2ccccc2)CC1 | 8.16% |
| COc1ccc(Cl)cc1NC(=O)CN(C)C(=O)c1cc2ccccc2cc1OC | 9.16% |
| O=C(CCS(=O)(=O)c1ccc(Br)cc1)NCCc1ccc(Cl)cc1 | -3.71% |
| COC(=O)c1ccc(CSc2nc3ccccc3c(=O)n2-c2cccc(OC)c2)o1 | 76.5% (active) |
| CN(C)c1ccc(/C=C2\NC(=S)N(Cc3ccccc3)C2=O)cc1 | -149% |
| Cc1ccc(S(=O)(=O)NC(=O)c2cccc(C)c2)cc1 | -9.88% |
| O=C1/C(=C/c2ccc(F)cc2)SC(=S)N1CCCC(=O)N1CCCCC1CCO (stereo not drawn) | -17.3% |
| CCc1nn(CC(=O)N2CCN(CC)CC2)c(=O)c2cccn12 | -5.15% |
| O=C(Cc1ccc(Br)cc1)NCCc1ccccc1 | -0.6% |
| Cc1cc(NC(=O)CN2C(=O)NC(CC(C)C)C2=O)no1 (stereo not drawn) | 56.2% (active) |
| COc1ccc(CCNC(=O)C2CCN(c3nn4c(=O)cc(C)nc4s3)CC2)cc1OC | -3.66% |

| SMILES | inhibition |
| --- | --- |
| O=C(Nc1cccn(Cc2c(Cl)cccc2Cl)c1=O)c1ccc(Cl)cc1 | -7% |
| O=C(CN1C(=O)CC(c2ccccc2)=Nc2ccccc21)NC1CCCCC1 | 3.75% |
| CCOc1cc(C2C(C(=O)OC)=CN(C3CCCC3)C=C2C(=O)OC)cc(Br)c1O | 50.2% (active) |
| COc1ccccc1NC(=O)CC(NCCN(C)C)C(=O)O (stereo not drawn) | 3.95% |
| CCc1c(C)nc(N)n2c(SCC(=O)NC3CCCCC3)nnc12 | -4.43% |
| Cc1cc([N+](=O)[O-])ccc1NC1CCCC1 | 72% (active) |
| CC1CC(C)CN(C(=O)C2CC(=O)N(c3ccc(F)cc3)C2)C1 (stereo not drawn) | -0.72% |
| Cc1nn(-c2ccccc2)c(Cl)c1/C=N/NC(=O)c1nn(C)cc1[N+](=O)[O-] | 15.5% |
| O=C1CCCCC1C(=O)c1ccccc1 (stereo not drawn) | 52.8% (active) |
| O=C(CSc1nnnn1-c1ccc(O)cc1)c1ccc(F)cc1 | 4.96% |
| Cc1cc(OC(=O)c2ccc(Cl)cc2)cc(=O)n1C | 11.4% |
| O=C1c2cccc3cccc(c23)C(=O)N1c1cccc(O)c1 | 4.66% |
| Cc1cc(C)nc(NC2=NCC(=O)N2c2ccc(Cl)cc2)n1 | 10.7% |
| Cc1c(NC(=O)c2coc(=O)c(Br)c2)c(=O)n(-c2ccccc2)n1C | -18.5% |
| O=C(NCC(=O)N(c1ccccc1)C(C(=O)NCC1CCCO1)c1ccccc1)c1cccs1 (stereo not drawn) | -1.33% |
| c1ccc(CCN2CN=C(Nc3nc4ccccc4o3)NC2)cc1 | 13.5% |
| O=S(=O)(CCc1nc2ccccc2o1)c1ccc(Cl)cc1 | -6.01% |
| CCc1ccc(NC(=O)CC2C(=O)NCCN2C(=S)Nc2ccccc2)cc1 (stereo not drawn) | -42.6% |
| COc1ccc(OC)c(S(=O)(=O)Nc2c(C)nn(C)c2C)c1 | 6.33% |
| C/C(=N\Nc1ccccc1)c1cccs1 | -0.14% |
| Cc1cc([N+](=O)[O-])ccc1NCc1cccc([N+](=O)[O-])c1 | 34.2% |
| COc1ccc(CC(NC(C)=O)C(=O)NC2CCN(C(=O)c3ccc(Cl)cc3)CC2)cc1 (stereo not drawn) | 13.1% |
| CN(C)CCN(C(=O)C1=COCCO1)c1nc2ccc(Cl)cc2s1 | -9.68% |
